Source: PubChem BioAssay
CYP2C19 inh: blocks human cytochrome P450 2C19. AID 778. CYP2C19 Supersomes, luciferin-H EGE luminescence, 30 min. P33261. inhibition, % at 5 µM. 96,000 tested, 21% active;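 active means CYP2C19 inhibition above a set limit at 5 µM in the primary screen, cut at about 50% in these data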;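 further: plate controls were negative control wells for no effect and 2.5 mM tranylcypromine positive control for full effect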
Target sequence (P33261 whole entry, looked up): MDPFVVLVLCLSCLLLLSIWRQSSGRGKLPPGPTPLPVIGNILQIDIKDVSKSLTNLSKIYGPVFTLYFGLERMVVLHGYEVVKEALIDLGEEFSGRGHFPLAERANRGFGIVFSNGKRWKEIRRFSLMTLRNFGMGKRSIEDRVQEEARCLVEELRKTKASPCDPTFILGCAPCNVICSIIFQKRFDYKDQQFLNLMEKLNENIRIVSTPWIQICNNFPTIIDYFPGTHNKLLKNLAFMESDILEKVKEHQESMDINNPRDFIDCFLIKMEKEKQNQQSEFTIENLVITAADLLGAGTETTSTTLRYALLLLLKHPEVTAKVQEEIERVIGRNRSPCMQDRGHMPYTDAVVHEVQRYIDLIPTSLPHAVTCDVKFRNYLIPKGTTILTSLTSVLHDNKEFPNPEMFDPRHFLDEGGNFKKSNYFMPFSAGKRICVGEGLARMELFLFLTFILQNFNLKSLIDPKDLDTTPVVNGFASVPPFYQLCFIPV
CYP2C9 inhib: blocks human cytochrome P450 2C9 | CYP2C9 Supersomes, luciferin-H conversion, luminescence | P11712 | inhibition, % at 5 µM | 96,000 tested, 20% active;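 active means blocking of liver enzyme CYP2C9 beyond about 50% at 5 µM, limit read from the data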
CYP2C9 activ: activators of human CYP2C9 | 96,000 tested, 1.4% active | AID 1024 | activation factor at 5 µM | recombinant CYP2C9, luciferin-H conversion, luminescence; hits give high values; factor 1 = untreated enzyme, 0 = blocked;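 active means activation factor of 2 or more for CYP2C9 at a 5 µM dose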;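 further: 0 = sulfaphenazole-blocked wells and 1 = vehicle-only wells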
PostGolgi yeast: growth inhibition of a yeast mutant, post-Golgi transport screen; 98,000 tested, 0.9% active; post-Golgi transport phenotypic cell assay; inhibition, % at 10 µM; AID 739;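 further: yeast cells grown in 1536-well plates; yeast grown about 18 h at 30C before absorbance read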
PostGolgi ctrl: inhibits growth of the yeast control strain. inhibition, % at 10 µM. 98,000 tested, 5% active. efflux-deficient yeast background strain, growth absorbance A615, 16 h
CYP2C19 act: activators of human cytochrome P450 2C19 | recombinant CYP2C19, luciferin-H EGE luminescence; hits give high values; 0 = fully inhibited enzyme, 1 = untreated enzyme | P33261 | AID 1025 | activation factor at 5 µM | 96,000 tested, under 10 active;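 active means activation factor of at least 2 at 5 µM in the primary screen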;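 further: 0 = wells with 2.5 mM tranylcypromine and 1 = vehicle-only wells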
Numbers without * were called inactive; . = no result shown. Only some compounds are listed: those with a hit (about 32% of all), similar ones and a draw of the others. Unless noted, no stated cut-off is given here; in the data, active means inhibition above about 30%; inactive means the rest.

SMILES	CYP2C19 inh	CYP2C9 inhib	CYP2C9 activ	PostGolgi yeast	PostGolgi ctrl	CYP2C19 act
COc1cc2[nH]c(=S)nc(NCCCOC(C)C)c2cc1OC	11	11	0.9	2	-5	0.9
CC(C)CC(c1nnnn1Cc1ccccc1)N1CCN(C(=O)c2ccco2)CC1 (stereo not given)	87*	65*	0.3	-3	3	0.1
CC(C)NC(=O)CSc1nc2ccccc2n1CC(=O)N1CCc2ccccc21	72*	95*	0.1	3	1	0.3
CCOc1cc(C)c(S(=O)(=O)N2CCCC2)cc1C	.	.	.	-15	-7	.
O=C(CN1C(=O)C2C3C=CC(C3)C2C1=O)Nc1nc2ccccc2[nH]1 (stereo not given)	-2	7	0.9	0	1	1
O=C(CSc1ncccn1)Nn1cnnc1	-5	-1	1	-2	-6	1.1
CCN(CC(N)=O)S(=O)(=O)c1ccc(Br)cc1	17	-10	1.1	4	0	0.8
Cc1cc(NC(=O)CSc2cn(CCNC(=O)c3ccc(Cl)cc3)c3ccccc23)no1	34	46	0.5	-7	5	0.7
O=C(O)c1cccc(CSc2nnc(Cc3ccccc3)o2)c1	-3	6	0.9	5	-2	1
CCOc1ccccc1C(=O)NC1CC2CCCC(C1)N2C1CC1 (stereo not given)	22	69*	0.3	8	-4	0.8
Oc1ccccc1NCC(O)Cn1ccc2ccccc21 (stereo not given)	37	28	0.7	16	37*	0.6
NC(=O)C1CCCN(C(=O)NC2CCCCC2)C1 (stereo not given)	-8	13	0.9	0	-2	1.1
CCOc1ccccc1CN1CCN(S(=O)(=O)CC)CC1	38	9	0.9	13	1	0.6
COc1ccccc1-n1c(SCC(=O)Nc2ccc3c(c2)OCO3)nc2c(c1=O)SCC2	47	42	0.6	24	6	0.5
Cc1ccc2c(c1)N(CCCC(=O)NCCC1=CCCCC1)C(=O)CO2	59*	58*	0.4	3	25	0.4
CCCCn1nnnc1NCc1cccnc1	70*	-4	1	-4	5	0.3
CCOC(=O)Nc1ccc2c(c1)N(C(=O)N(C)C)c1ccccc1CC2	72*	92*	0.1	6	14	0.3
CCN(c1ccccc1)S(=O)(=O)c1ccc(F)cc1C	67*	10	0.9	-6	1	0.3
N#Cc1cccc(NC(=O)CN2NS(=O)(=O)c3ccccc3C2=O)c1	10	17	0.8	-2	2	0.9
CC(=O)NCCn1c(SCc2cc(=O)n3cc(Cl)ccc3n2)nc2ccccc2c1=O	1	44	0.6	-2	-1	1
O=C(CN1CCOCC1)Nc1nc(-c2ccc3c(c2)CCN3S(=O)(=O)c2ccccc2)cs1	68*	86*	0.1	5	11	0.3
CN(Cc1nc(-c2ccccn2)no1)S(=O)(=O)c1ccc(Cl)cc1	22	14	0.9	-5	14	0.8
CCOC(=O)N1CCN(C(=O)CC(=O)Nc2ccc3nc4n(c(=O)c3c2)CCCCC4)CC1	14	69*	0.3	8	-3	0.9
COc1ccc(CCNC(=O)CSc2nc3ccccc3o2)cc1	92*	99*	0	5	2	0.1
CCN(CC)Cc1c(O)ccc2c(=O)c(Oc3ccccc3OC)coc12	4	5	1	10	-1	1
SMILES	CYP2C19 inh	CYP2C9 inhib	CYP2C9 activ	PostGolgi yeast	PostGolgi ctrl	CYP2C19 act
Cc1nnc(C)n1N1C(=O)c2cccc3cccc(c23)C1=O	62*	81*	0.2	7	7	0.4
CN(CC(=O)N1CCCc2c1c(=O)oc1ccc(O)cc21)Cc1ccccc1	96*	67*	0.3	7	-1	0
Oc1ccc2c(c1)C1CCCC1(N1CCOCC1)O2 (stereo not given)	-15	-9	1.1	8	1	1.2
COc1ccc(C2=NN(C(=O)c3cccc([N+](=O)[O-])c3)C(c3cccc([N+](=O)[O-])c3)C2)cc1 (stereo not given)	8	44	0.6	10	-3	0.9
C=CCN1/C(=C(\C#N)C2=NS(=O)(=O)c3ccccc32)N(C)c2ccccc21	55*	36	0.6	-10	-2	0.5
CCC(C)C(NC(=O)C(N)CC(C)C)C(=O)NC(CCC(=O)OCc1ccccc1)C(N)=O (stereo not given)	24	23	0.8	4	11	0.8
Cc1ccc(N2CSC3=C(C#N)C(c4cccs4)CC(=O)N3C2)cc1 (stereo not given)	37	86*	0.1	-19	-11	0.6
CCOC(=O)c1sc(=S)n(-c2ccccc2)c1SC	58*	48	0.5	19	13	0.4
CC(=O)Nc1nc(CCC(C)C)cc2c1c(=O)oc1ccccc12	14	16	0.8	-3	2	0.9
COc1cc(NC2c3ncccc3C(=O)N2Cc2ccco2)cc(OC)c1 (stereo not given)	30	11	0.9	0	12	0.7
Cc1ccc(C(=O)NC2CCCCC2)cc1	14	-5	1	2	4	0.9
O=C(CN1CCN(Cc2ccccc2Cl)C1=O)N1CCCCCC1	59*	-47	1.5	-4	-3	0.4
O=C(Cn1c(C2CC2)nc2ccccc2c1=O)Nc1ccc(Br)cc1	56*	51*	0.5	-10	-3	0.4
COc1ccc(C(=O)CSc2nnc(COc3ccc(C#N)cc3)n2-c2ccccc2)cc1	-14	-11	1.1	-17	14	1.1
CCn1c(C)nc2cc(C(=O)n3cc(C(=O)c4ccccc4O)cn3)ccc21	10	41	0.6	4	0	0.9
COc1ccc(CNC(=O)CN(c2cc(C)cc(C)c2)S(=O)(=O)c2c(C)noc2C)cc1	37	23	0.8	-7	21	0.6
Cc1ccc(NC(=O)C(=S)NCc2ccco2)cc1	32	12	0.9	-5	1	0.7
Cc1ccc2oc(=O)c3cnn(CC(=O)N4CCCc5ccccc54)c3c2c1	-2	55*	0.4	-8	12	1
COC(=O)c1ccc(-n2nnnc2SCC(=O)Nc2ccccc2C(=O)OC)cc1	-12	-6	1.1	25	37*	1.1
O=C(Cn1cnc2c(cnn2-c2ccccc2)c1=O)N1CCN(c2ccc(F)cc2)CC1	-17	-12	1.1	4	-6	1.2
O=C(CCC(=O)NC1CCN(Cc2ccccc2)CC1)NCc1ccco1	4	-9	1.1	5	10	1
Cc1cc(C(=O)NC(C)c2ccc3c(c2)OCO3)cs1 (stereo not given)	90*	60*	0.4	-2	1	0.1
